Source: PubChem (several laboratories)
This is a sample that favours compounds with a hit; in the whole collection about 3.9% have one here.
HGIII-sPLA2 inh = Blocks human group III sPLA2 activity; Q9NZ20; QFRET BODIPY PC-A2 liposome hydrolysis, fluorescence; inhibition, % at 12.2 µM; 370,000 compounds, 0.56% hits;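 active means inhibition above mean plus 3 SD of compounds lying within the high and low control bounds, cut at about 19% in these data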
HIF act = HIF pathway transcriptional activation. U2OS HRE-luciferase reporter, luminescence; normalized: DMSO 0%, desferrioxamine 100%. AID 1910. 300,000 compounds, 0.32% hits. activation, % at 7.5 µM (by protocol);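 active means mean activation of at least 10% of the iron chelator positive control signal, with at least half of replicates also reaching 10%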
Yeast superoxide = lowers age-related superoxide in aged yeast cells | superoxide response (% of plate mean), % at 10 µM | 330,000 compounds, 0.18% hits | S. cerevisiae aged cells, superoxide DHE fluorescence; hits give low values;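 active means superoxide response under a set limit, about three screen SD below normal, cut at about 65% in these data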;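 further: yeast aged for seven days with compound at 30 °C before DHE staining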
AHR act = human AHR activation. P35869. AHR-responsive luciferase reporter cells, luminescence. activation, % at 5 µM. 320,000 compounds, 2.5% hits; in the data active means activation above about 47%
PLC-beta3 inh = blocks human PLC-beta3 enzyme activity; inhibition, % at 12.2 µM; 370,000 compounds, 0.18% hits; Purified PLC-beta3, fluorogenic substrate, fluorescence; Q01970; in the data active means inhibition above about 11%
Target sequence (Q01970 whole entry, looked up): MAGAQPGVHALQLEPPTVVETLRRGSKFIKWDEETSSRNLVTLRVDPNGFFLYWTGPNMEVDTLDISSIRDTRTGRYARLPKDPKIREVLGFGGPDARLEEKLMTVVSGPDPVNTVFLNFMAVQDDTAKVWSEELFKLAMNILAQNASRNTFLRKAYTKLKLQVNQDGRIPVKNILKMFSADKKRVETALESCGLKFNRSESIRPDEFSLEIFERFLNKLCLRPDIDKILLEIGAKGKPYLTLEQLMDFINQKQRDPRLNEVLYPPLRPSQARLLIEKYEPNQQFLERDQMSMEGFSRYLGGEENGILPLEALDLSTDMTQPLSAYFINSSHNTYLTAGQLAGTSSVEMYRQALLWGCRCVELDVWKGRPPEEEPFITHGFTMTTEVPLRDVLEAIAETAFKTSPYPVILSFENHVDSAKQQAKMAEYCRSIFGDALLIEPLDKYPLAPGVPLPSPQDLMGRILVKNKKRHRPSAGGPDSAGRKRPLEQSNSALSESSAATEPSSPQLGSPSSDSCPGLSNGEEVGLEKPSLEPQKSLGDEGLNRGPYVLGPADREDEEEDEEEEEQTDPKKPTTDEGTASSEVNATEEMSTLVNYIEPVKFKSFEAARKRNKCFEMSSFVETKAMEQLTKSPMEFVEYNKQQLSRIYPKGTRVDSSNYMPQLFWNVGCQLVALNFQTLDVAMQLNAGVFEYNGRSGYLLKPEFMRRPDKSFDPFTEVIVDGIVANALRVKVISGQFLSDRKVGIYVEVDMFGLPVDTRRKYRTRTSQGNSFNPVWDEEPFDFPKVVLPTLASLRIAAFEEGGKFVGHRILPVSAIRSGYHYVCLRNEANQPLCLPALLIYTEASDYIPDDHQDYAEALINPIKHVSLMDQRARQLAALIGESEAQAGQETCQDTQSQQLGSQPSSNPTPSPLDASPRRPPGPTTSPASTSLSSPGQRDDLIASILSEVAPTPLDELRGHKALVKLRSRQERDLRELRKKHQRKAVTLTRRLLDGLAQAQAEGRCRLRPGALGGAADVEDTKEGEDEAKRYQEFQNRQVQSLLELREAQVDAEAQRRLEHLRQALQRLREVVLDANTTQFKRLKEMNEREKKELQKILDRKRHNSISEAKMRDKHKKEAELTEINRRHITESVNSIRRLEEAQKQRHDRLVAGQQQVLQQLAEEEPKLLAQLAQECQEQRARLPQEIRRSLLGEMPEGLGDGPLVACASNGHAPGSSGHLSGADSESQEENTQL
PLC-gamma1 inh = PLC-gamma1 (human) inhibition, primary screen | inhibition, % at 12.2 µM | purified PLC-gamma1, fluorogenic substrate, fluorescence | P19174 | AID 720700 | 370,000 compounds, 0.84% hits; in the data active means inhibition above about 9.5%
hGIII sPLA2 conf = human GIII-sPLA2 inhibition, confirmation; shares compounds with HGIII-sPLA2 inh; recombinant hGIII-sPLA2, BODIPY PC-A2 QFRET fluorescence; inhibition, % at 12.2 µM; 2,000 compounds, 34% hits;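 active means mean inhibition across triplicates above the hit cutoff set in the earlier primary screen, cut at about 19% in these data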
BODIPY interf = 535nm fluorescence interference, HGIII-sPLA2 counter-screen | 2,000 compounds, 8.5% hits | shares compounds with HGIII-sPLA2 inh | AID 743282 | BODIPY FL product fluorescence interference, QFRET | inhibition, % at 12.2 µM;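 active means average inhibition above the solvent-only control mean plus 3 SD, cut at about 6% in these data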
BODIPY interf DR = interferes with 535nm fluorescence in dose response counter-screen | shares compounds with HGIII-sPLA2 inh | BODIPY FL product fluorescence interference, cell-free | IC50, µM | 240 tested, under 10 active;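 active means IC50 at or below 10 µM; inactive means IC50 above 10 µM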
Numbers stand for hits; – = inactive; · = not tested or not shown.

SMILES | HGIII-sPLA2 inh | HIF act | Yeast superoxide | AHR act | PLC-beta3 inh | PLC-gamma1 inh | hGIII sPLA2 conf | BODIPY interf | others
Cc1[nH]nc(-c2ccc(O)cc2O)c1-c1ccc(Cl)cc1 | – | – | – | – | – | – | · | ·
CCOC(=O)C1CCN(C(=O)CN2C(=O)C(CC)Oc3ccccc32)CC1 (stereo not given) | – | – | – | – | – | – | · | ·
Cn1c(=O)c(=O)n(C)c2cc(N3CCCCC3)c(NS(=O)(=O)c3ccc([N+](=O)[O-])cc3)cc21 | 21 | – | – | – | – | – | – | –
CC(C)c1ccc(NC(=O)Nc2nc(C(N)CCc3ccccc3)cs2)cc1 (stereo not given) | 21 | · | · | · | – | – | – | –
CCn1c(-c2csc3c2CCCC3)n[nH]c1=S | 28.6 | – | – | – | – | – | 30.1 | – | BODIPY interf DR=–
CC(=O)/C(=N\Nc1cccc(Cl)c1)Sc1nnc(-c2ccccc2)n1-c1ccccc1 | 19.5 | – | – | – | – | – | – | –
Cc1ccc(/C(N)=N/OC(=O)CCc2ccccc2)cc1 | 19.6 | – | – | – | – | – | – | –
COc1ccc(/C=N/Nc2nnc(C)n2N)cc1OC | – | – | – | – | – | – | · | ·
COc1ccc(C(O)c2ncc(-c3cccc4ccccc34)[nH]2)cc1F (stereo not given) | – | · | · | · | – | – | · | ·
CC(C)(C)C(=O)OCc1cn(-c2ccc(Cl)cc2)nn1 | – | – | – | – | – | – | · | ·
CN1N=C2c3ccccc3CCC2C1c1ccc(C(F)(F)F)cc1 (stereo not given) | · | – | – | – | · | · | · | ·
Nc1[nH]c(C(=O)c2ccccc2)c(-c2ccncc2)c1C(=O)NCCc1c[nH]c2ccccc12 | – | · | · | · | – | – | · | ·
Cc1cc2nc(C)c(=O)n(C)c2cc1C | 23 | – | – | – | – | – | – | –
COCCn1cnc2c(c1=O)c1nc3ccccc3nc1n2/N=C/c1ccco1 | 19.4 | – | – | – | – | – | – | –
CC(=O)OCC1OC(n2cc(F)c(=O)[nH]c2=O)C(OC(C)=O)C1OC(C)=O (stereo not given) | 19 | – | – | – | – | – | – | –
NNC(=O)/C(=N/Nc1ccccc1)S(=O)(=O)c1ccc(Cl)cc1 | 35 | – | – | – | – | – | 47 | – | BODIPY interf DR=–
COc1ccccc1-c1cc2c(c3c1ccn3C)C1CCC2C1 (stereo not given) | 22 | · | · | · | – | – | – | –
CC(C)(C)OC(=O)NCc1cc(F)ccc1/C=C/S(=O)(=O)NCc1ccccc1 | – | · | · | · | – | – | · | ·
CC(C)NC(=O)c1ccccc1NC(=O)/C=C/c1cccc([N+](=O)[O-])c1 | 23.1 | – | – | – | – | – | – | –
COC(=O)C1=C(C)N(C)C(=NCc2cccc(C(F)(F)F)c2)NC1c1ccc(C(F)(F)F)cc1 (stereo not given) | – | · | · | · | – | – | · | ·
CCOC(=O)CNC(=O)c1cccs1 | – | – | – | – | – | – | · | ·
Cc1cc(Br)ccc1NCc1ccccn1 | – | – | – | – | – | – | · | ·
CCOC(=O)c1cc2c(=Cc3ccc(N(C)C)cc3)c3ccccc3n2[n+]1C | 28 | · | · | · | – | – | 35 | – | BODIPY interf DR=–
COc1ccc(NC(=O)/C(C#N)=C\c2ccc(-c3cccc(C(=O)O)c3C)o2)cc1 | – | – | – | – | – | – | · | ·
O=C(Nc1nnc(SCC(=O)N2CCCc3ccccc32)s1)c1ccc2ccccc2c1 | 20.0 | – | – | – | – | – | – | –
SMILES | HGIII-sPLA2 inh | HIF act | Yeast superoxide | AHR act | PLC-beta3 inh | PLC-gamma1 inh | hGIII sPLA2 conf | BODIPY interf | others
CC(CCCC(C)(C)O)NC(=O)c1ccc(OC2CCN(C(=O)C3CC3)CC2)cc1 (stereo not given) | – | – | – | – | – | – | · | ·
O=C1CCC(C(=O)N2CCN(c3ccccc3)CC2)CN1Cc1ccc(Cl)cc1 (stereo not given) | – | · | · | · | – | – | · | ·
Cc1ccccc1C(=O)n1ccc2ccc(-c3ccc4ccn(Cc5ccc(C#N)cc5)c4c3)cc21 | – | · | · | · | – | – | · | ·
COc1ccc(CCNC(=O)CC2Nc3ccccc3NC2=O)cc1OC (stereo not given) | – | – | – | – | – | – | · | ·
Cc1ccc(Nc2n[nH]c(=S)s2)cc1 | 23.9 | · | · | · | – | – | 34.3 | – | BODIPY interf DR=–
CC1CCCN(S(=O)(=O)c2cccc(C(=O)NCCCN3CCCC3=O)c2)C1 (stereo not given) | 20 | · | · | · | – | – | – | –
COc1ccc(NS(=O)(=O)c2ccc3ccccc3c2)c2ncccc12 | 28 | – | – | – | – | – | – | –
COC(=O)Cn1c2ccccc2c2nc(=O)cc(C)n21 | – | – | – | – | – | – | · | ·
COc1ccc(OC)c(NC(=O)Nc2nc(C(N)CCc3ccccc3)cs2)c1 (stereo not given) | 23 | · | · | · | – | – | – | –
O=C(O)Cc1sc(N/N=C\c2ccncc2)nc1-c1ccccc1 | 26 | – | – | – | – | – | – | –
CCn1c(SCC(=O)NNC(=S)Nc2ccccc2)nnc1-c1ccc(Cl)cc1 | – | – | – | – | – | – | · | ·
COc1ccc2c(c1)CCCN2C(=O)C1CCCN(S(=O)(=O)c2ccc(C(C)(C)C)cc2)C1 (stereo not given) | – | · | · | · | – | – | · | ·
CCOC(=O)C1(C)CCCCCN1C(=O)c1ccc(C(F)(F)F)nc1C (stereo not given) | – | · | · | · | – | – | · | ·
Cc1ccn2c(Nc3ccccc3)c(-c3ccccn3)nc2c1 | 20 | – | – | – | – | – | – | –
CCc1ccc(CCNC(=O)OC2CC3CC2[C@H]2CCCCN2[C@H]3Cc2ccccc2)cc1 (stereo not given in full) | – | · | · | · | – | – | · | ·
O=C(Nc1cccc(NC(=O)c2cccnc2)c1)c1ccccc1 | – | – | – | – | – | – | · | ·
N#Cc1ccccc1NC(=S)NC(=O)c1cccnc1 | – | – | – | – | – | – | · | ·
COc1cc(NC(=O)c2cc(S(=O)(=O)N3CCCCC3)ccc2N2CCOCC2)cc(OC)c1 | – | – | – | – | – | – | · | ·
O=C(NCc1ccc(C(=O)N2CCCC2)cc1)c1cccc(Br)c1 | – | · | · | · | – | – | · | ·
CCOC(=O)NC(NC(=S)Nc1ccc(OCC)cc1)C(Cl)(Cl)Cl (stereo not given) | 24 | – | – | – | – | – | – | –
Cc1ccc(NC(=S)NNC(=O)c2ccccc2OC(F)F)cc1 | 26 | – | – | 102 | – | – | 21 | –
COc1cc2c3c(c1)C(C)CC(C)(C)N3C(=O)C2=O (stereo not given) | 24 | – | – | – | – | – | – | –
CCOC(=O)C(=O)NNc1ccc(F)cc1 | 21.2 | – | – | – | – | – | – | –
COC(=O)[C@]12C[C@H](CC(=O)N3CCOCC3)C(=O)N(Cc3cccc4ccccc34)C1=C[C@H](COCc1ccccc1)O[C@@H]2C | – | · | · | · | – | – | · | ·
Nc1ccc2c(c1)C(=O)c1cc(N)c(Cl)cc1-2 | 29 | · | · | · | – | – | 31 | 8.2
CC(C)(CN1CCOCC1)NS(=O)(=O)c1ccccc1 | – | – | – | – | – | – | · | ·
